Source: PubChem
ELG1 genotoxic – genotoxicity induction in ELG1-luciferase HEK293T cells | HEK293T ELG1-luciferase reporter, luminescence, 16 h | Potency, µM (doses to about 46 µM), usual class: activators | hit rate 1.3% among 330,000; further: nearly all actives have a fitted effect of over 60% in size
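HEK293T cells expressing luciferase-tagged ELG1 were treated with compound or DMSO for 16 hr at 37°C. Luciferase activity was then read after 30 min with ONE-Glo at room temperature; rising signal flags genetic stress.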
Rab9 promoter act – activates the Rab9 promoter; Huh7 Rab9 promoter-luciferase reporter, luminescence, 24 h; AID 485297; Potency, µM (titrated, usually from 9.22 µM), hits mostly activators; hit rate 2.8% among 320,000; further: nearly all actives have a fitted effect of over 60% in size
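Huh7 reporter line, Rab9 promoter upstream of luciferase. Compound exposure 24 h at 37 °C in reduced-serum medium with 10% FBS. Read-out: luminescence.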
FLuc modulator – firefly luciferase modulation, counter-screen for miR-21 project. P08659. purified FLuc, Km substrates, luminescence inhibition. Potency, µM (titrated, usually from 57.5 µM), hits mostly inhibitors. hit rate 6.9% among 360,000; further: nearly all actives have a fitted effect of over 55% in size
Target sequence (P08659 whole entry, looked up): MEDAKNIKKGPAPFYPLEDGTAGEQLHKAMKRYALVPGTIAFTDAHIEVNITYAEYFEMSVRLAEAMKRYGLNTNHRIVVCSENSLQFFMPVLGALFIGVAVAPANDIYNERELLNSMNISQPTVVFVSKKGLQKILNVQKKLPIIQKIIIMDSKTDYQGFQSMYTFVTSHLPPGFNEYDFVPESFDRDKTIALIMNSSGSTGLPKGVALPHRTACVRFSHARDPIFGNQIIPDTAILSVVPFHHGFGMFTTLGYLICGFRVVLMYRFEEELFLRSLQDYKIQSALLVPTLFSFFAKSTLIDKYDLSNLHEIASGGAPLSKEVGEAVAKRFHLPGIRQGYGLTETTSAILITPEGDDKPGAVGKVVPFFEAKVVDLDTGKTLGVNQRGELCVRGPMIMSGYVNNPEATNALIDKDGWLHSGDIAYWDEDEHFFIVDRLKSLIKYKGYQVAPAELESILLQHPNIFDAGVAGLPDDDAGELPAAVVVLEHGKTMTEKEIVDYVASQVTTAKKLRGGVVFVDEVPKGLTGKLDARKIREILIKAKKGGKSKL
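Purified P. pyralis luciferase (10nM final) with 10uM D-luciferin and 10uM ATP (Km levels) in 50mM Tris acetate pH 7.5, 10mM Mg acetate, 0.01% Tween-20, 0.05% BSA; qHTS 6-point titration, ~60 µM downward; luminescence read.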
SMN2 splice up – increases expression of the SMN2 splice variant; HEK293 SMN2-luciferase splicing reporter, luminescence, 30-36 h; Potency, µM (series often up to 46.1 µM), actives largely listed as activators; hit rate 2.8% among 210,000; further: nearly all actives have a fitted effect of over 55% in size
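qHTS luciferase splicing reporter: luminescence rises when SMN2 exon 7 is included in transfected HEK293 cells. Compound exposure lasted 30-36 h at 37C, with 4.5 mM final sodium butyrate as control, followed by a ONE-Glo read.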
NPC1 prom act – activates the NPC1 promoter; AID 485313; Huh7 NPC1 promoter luciferase reporter, 24 h; hit rate 2.4% among 320,000; Potency, µM (top dose mostly 9.22 µM), hits mostly activators; further: nearly all actives have a fitted effect of over 60% in size
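Huh7 reporter cells (NPC1 promoter driving luciferase) are dosed with compound for 24 h at 37 °C, 5% CO2; luciferase detection reagent is then added and luminescence measured after 10 min at ambient temperature.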
Luc counter – Kinase-Glo luciferase inhibition (counter-screen). hit rate 0.28% among 200,000. Kinase-Glo luciferase, ATP luminescence, 8 min. Potency, µM (titrated, usually from 38.3 µM), usual class: inhibitors; further: nearly all actives have a fitted effect of over 60% in size
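Luminescence was the read-out, taken after 8-minute incubation at ambient temperature. Luciferase turned over luciferin with 10 uM ATP in imidazole pH 7.2 buffer containing KCl, MgCl2, Tween 20 and BSA.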
Hits are given with their value; – = inactive; ? = inconclusive; · = not tested or not shown; [ ] = remark or other dose. Hits are enriched below; roughly 7.5% of the tested compounds scored in any of these assays. The call rests on the fitted dose curve; in most records, active means well fitted curve in the direction sought with a large enough effect; inconclusive means small, poorly fitted or top-dose-only effect, or another doubt; inactive means no such curve, though single readings can be large; an effect the other way counts as inactive or inconclusive.

SMILES	ELG1 genotoxic	Rab9 promoter act	FLuc modulator	SMN2 splice up	NPC1 prom act	Luc counter
Cc1ccc(C(=O)c2cnc3cc4c(cc3c2S(=O)(=O)c2ccccc2)OCCO4)cc1	–	–	1.7µM	–	–	–
COc1ccc(CCNC(=O)c2ccc(Cl)cc2)cc1	–	–	–	–	–	–
CCN1CCc2nc(NC(=O)c3ccccc3)sc2C1	·	·	7.57µM	–	·	–
CN(C)c1ccc(/C=C/c2nc3ccccc3c(=O)n2CCO)cc1	–	–	–	·	–	·
CCC(C(=O)Nc1ccc(F)cc1F)n1nc(-c2ccccc2)c2c(c1=O)CCCC2 (stereo unspecified)	·	·	–	–	·	·
COc1cc(/C=C2\SC(=S)N(NC(=O)c3ccncc3)C2=O)ccc1O	–	–	17µM	·	–	·
CCc1nc(-c2ccccc2O)n(-c2ccccc2)n1	–	–	–	–	–	–
CCOC(=O)C(=O)N=Nc1c(O)n(C)c2ccccc12	–	–	–	·	–	–
Cc1nn(C)c2c1c(C(F)(F)F)cc(=O)n2C(C)C(=O)NCc1ccccc1 (stereo unspecified)	·	·	–	·	·	·
COc1ccc(C2c3c(n(C)c4ccccc34)C(=O)N2CC(=O)Nc2ccc(Cl)cc2)cc1 (stereo unspecified)	·	·	–	·	·	·
CCOC(=O)c1csc(NC(=O)c2ccccc2)n1	8.2µM	1.8µM	12µM	11µM	3.2µM	–
O=C(N/N=C\c1cn(-c2ccccc2)nc1-c1ccccc1)c1ccc(Br)o1	–	–	?	–	–	–
O=C(Nc1cccc2ccccc12)c1ccc([N+](=O)[O-])o1	–	–	–	·	–	·
O=C(Nc1cccc(Cl)c1)N1CCSc2ccccc21	·	·	–	·	·	·
NC(=O)N/N=C/c1cn(-c2ccccc2)nc1-c1cccs1	?	?	2.1µM	18µM	?	?
COc1ccc(C(=O)c2ccccc2)c(O)c1O	·	·	·	–	·	–
Cc1c(C(=O)N(Cc2ccccc2F)C2CCS(=O)(=O)C2)oc2ccccc12 (stereo unspecified)	·	·	–	–	·	·
CC(C)C(=O)N1CCN(c2ccc(NC(=O)c3cccs3)cc2Cl)CC1	–	–	?	·	–	–
O=C(c1cc2ccccc2oc1=O)N(Cc1cccs1)C1CCS(=O)(=O)C1 (stereo unspecified)	18µM	?	19µM	–	–	–
COc1ccc(-c2onc(C)c2C)cc1S(=O)(=O)Nc1cccc(C#N)c1	·	·	–	·	·	·
CC(=O)Nc1ccc(Nc2cc(C)nc3c(-c4ccccc4)cnn23)cc1	1.46µM	?	5.36µM	–	?	–
CCOc1ccc(-c2noc(CCC(=O)O)n2)cc1	–	–	12µM	–	–	–
O=C(CSc1ncn[nH]1)N1CCCCC1	–	–	–	·	–	·
CCNC(=S)NNC(=O)c1cc(-c2ccccc2C)nc2ccccc12	–	–	17µM	–	–	–
O=C(COC(=O)c1ccc(-c2cnc3ccccc3n2)cc1)c1ccccc1	–	?	–	–	–	–
SMILES	ELG1 genotoxic	Rab9 promoter act	FLuc modulator	SMN2 splice up	NPC1 prom act	Luc counter
Brc1ccc(-c2nc(-c3ccncc3)no2)cc1	?	3.2µM	2.4µM	·	2.2µM	·
COc1ccc(S(=O)(=O)N2CCc3cc4c(cc3C2C)OCCCO4)cc1 (stereo unspecified)	–	–	–	·	–	·
CCN(CC)CCNC(=O)c1ccc(NC(=O)c2cn(-c3ccccc3)nc2-c2cccs2)cc1	–	–	8.49µM	–	–	–
Cc1cc(C(=O)COc2ccc(F)cc2Br)c(C)n1C	–	–	21.3µM	–	–	–
N#Cc1c(/N=C/c2ccco2)sc2c1CCC2	–	–	2.4µM	·	–	–
Cc1ccc(-c2n[nH]c(=O)c3ccccc23)cc1S(=O)(=O)N(C)C	–	–	–	·	–	·
O=C(N/N=C/c1ccc([N+](=O)[O-])s1)c1ccccc1	–	–	–	–	–	–
COc1ccccc1C(=O)NNC(=O)c1csc(N2CCOCC2)n1	–	–	9.5µM	·	–	·
Cc1c(C(=O)NC2CCCCC2)oc2ccc(F)cc12	?	?	12µM	·	?	·
Cc1ccc(CCC(=O)Nc2ccccc2F)s1	10.3µM	?	7.57µM	?	?	–
Cc1ccc(-c2noc(C(C)NS(=O)(=O)c3ccc(C)cc3)n2)cc1 (stereo unspecified)	·	·	–	·	·	·
Cc1ccc2oc(C(=O)NC3CCS(=O)(=O)C3)c(C)c2c1 (stereo unspecified)	–	–	–	·	–	·
C/C(=N\NC(=O)c1ccccc1O)c1ccc(NC(=O)c2ccccc2)cc1	–	?	21µM	·	?	·
CCCc1ccc(OC(=O)c2cccs2)cc1	–	–	6.01µM	–	–	–
O=C(O)c1ccccc1-c1nc2ccccc2[nH]1	–	?	13µM	–	–	–
C=CCn1c(COc2ccc3c(c2)CCCC3)nnc1SCC(=O)Nc1cccc(SC)c1	–	–	13.5µM	–	–	–
COc1ccc(NC(=O)CCNS(=O)(=O)c2cccc3nsnc23)c(OC)c1	–	–	–	·	–	·
CCOC(=O)C1CCN(Cc2ccc(OCc3ccccc3)cc2)CC1	–	–	–	·	–	·
Cc1ccc(-c2cc(C(=O)Nc3c(C(=O)c4ccc(C)c(F)c4)oc4ccccc34)no2)cc1	·	·	–	·	·	·
O=C(c1cc2ccccc2oc1=O)N(Cc1ccc(F)cc1)C1CCS(=O)(=O)C1 (stereo unspecified)	?	3.2µM	19µM	·	?	·
COc1ccccc1CCNC(=O)Cc1c(C)c2ccc(O)cc2oc1=O	·	·	–	–	·	·
Cc1ccsc1/C=N/NC(=O)C(O)c1ccccc1 (stereo unspecified)	–	–	–	·	–	·
Cc1ccc(-n2c(C)cc(/C=C3\SC(=O)NC3=O)c2C)cc1	?	0.71µM	2.7µM	·	2.5µM	·
O=C(O)Cc1ccc(NC(=O)c2ccc(NC(=O)c3ccco3)cc2)cc1	–	–	?	–	–	–
Cc1c(/C(O)=C2/C(=O)C(=O)N(CCN3CCOCC3)C2c2ccccn2)cnn1-c1ccccc1 (stereo unspecified)	?	–	16.9µM	–	–	–
COc1cc(C(=O)COC(=O)c2ccco2)cc(OC)c1OC	–	·	·	·	·	·
CCOC(=O)Cc1ccc(NC(=O)c2ccc(C(C)(C)C)cc2)cc1	–	–	1.07µM	–	–	–
Cc1ccc2nc(/C(C#N)=C/c3ccc(-c4cccc(Cl)c4)o3)[nH]c2c1	·	·	–	–	·	·
CCC(C)C(NC(=O)c1ccccc1NC(=O)c1ccc(C)cc1)C(=O)O (stereo unspecified)	–	–	?	·	–	·
O=c1[nH]ccc2c(S(=O)(=O)N3CCCNCC3)cccc12	·	·	·	·	·	–
